The values below are quoted from earlier work in PubChem BioAssay AID977611.

The whole screen tested about 3,900 compounds, of which about 3,900 (100%) were called active. No cut-off is given here; in the data, nearly all actives have Kd up to about 4200 µM. The set was probably picked from earlier hits. The list shows a part of the results. Non-standard residues stand in square brackets, D forms with d. Square brackets hold non-standard residues; d marks the D form. Residues, ends and D or L forms follow the SMILES beside them. Peptide text beside a SMILES is read from it. * marks the point of attachment. Orn(CH(NH2)2) = NC(N)NCCC[C@H](N)C(=O)O; Benzoyl(4-Br) = O=C(c1ccc(Br)cc1)*; Benzoyl(4-F) = O=C(c1ccc(F)cc1)*; ΔPro = O=C(O)[C@@H]1C=CCN1

The nature of this data set: PubChem AID 977611. The conditions noted are these: PDB protein-ligand complexes, literature Kd.

On to H-EDMYRAADEIAKE-OH, for which the Kd (protein: E3 ubiquitin-protein ligase RNF31 HOIP 5-180, PDB entry 4oyk) is 0.18 µM (active).
In the case of `CO/N=C(\C(=O)N[C@@H]1C(=O)N2C(C(=O)O)=C(COC(N)=O)CS[C@H]12)c1ccco1`, the Kd (protein: PA4794, PDB entry 4kov) was 177 µM (active).
Consider `CO/N=C(\C(=O)N[C@@H]1C(=O)N2C(C(=O)O)=C(COC(C)=O)CS[C@H]12)c1csc(N)n1`, for which the dissociation constant (Kd) (protein: PA4794, PDB entry 4kot) is 3.5 µM (active).
For `Cc1oc2ccc(NS(=O)(=O)c3ccc(Cl)cc3)cc2c1C(=O)O`, the Kd (protein: Non-structural protein 5, PDB entry 3vws) was 225 µM (active).
Turning to H-WPK(Ac)SII-OH, under “protein: Golgi-associated PDZ and coiled-coil motif-containing protein CAL PDZ (CALP) domain, PDB entry 4nmp”, the Kd was 91.9 µM (active).
For `CC[C@H](C)[C@H](NC(=O)[C@H](CCCCNC(=O)c1ccc(F)cc1)NC(=O)[C@H](CO)NC(=O)[C@@H](NC(=O)[C@@H]1CCCN1C(=O)[C@@H](N)Cc1c[nH]c2ccccc12)[C@@H](C)O)C(=O)O` (H-WPTSK(Benzoyl(4-F))I-OH), the Kd (protein: Golgi-associated PDZ and coiled-coil motif-containing protein CAL PDZ (CALP) domain, PDB entry 4nms) was 11.4 µM (active).
As for `CC[C@H](C)[C@H](NC(=O)[C@H](CCCCNC(=O)c1ccc(Br)cc1)NC(=O)[C@H](CO)NC(=O)[C@@H](NC(=O)[C@@H]1CCCN1C(=O)[C@@H](N)Cc1c[nH]c2ccccc12)[C@@H](C)O)C(=O)O` (H-WPTSK(Benzoyl(4-Br))I-OH), the equilibrium dissociation constant (Kd) (protein: Golgi-associated PDZ and coiled-coil motif-containing protein CAL PDZ (CALP) domain, PDB entry 4nmv) was 11.1 µM (active).
Consider `CN1CC/C=C/CCCCCCC(=O)Cc2c(Cl)c(O)cc(O)c2C1=O`, for which, for the setting “protein: Hsp90 N-terminal domain, PDB entry 4ce1”, the Kd is 41.8 µM (active).
Consider `CN1CC/C=C/CCCCCC(=O)Cc2c(Cl)c(O)cc(O)c2C1=O`, for which the Kd (protein: Hsp90 N-terminal domain, PDB entry 4ce2) is 144 µM (active).
For `CN1CCC/C=C\CCCC(=O)Cc2c(Cl)c(O)cc(O)c2C1=O`, where the note is “protein: Hsp90 N-terminal domain, PDB entry 4ce3”, the equilibrium dissociation constant (Kd) is 110 µM (active).
For the molecule `O=c1cc(-c2ccc(O)cc2)oc2ccccc12`, for the setting “protein: Tankyrase-2, PDB entry 4kzq”, the Kd was 0.788 µM (active).
For `CC[C@H](C)[C@H](N)C(=O)N[C@H](C(=O)NCC(=O)NCC(=O)N[C@@H](Cc1ccc(O)cc1)C(=O)N1CCC[C@H]1C(=O)N[C@@H](Cc1c[nH]c2ccccc12)C(=O)N[C@@H](Cc1c[nH]c2ccccc12)C(=O)N[C@@H](CCSC)C(=O)O)C(C)C` (H-IVGGYPWWM-OH), the dissociation constant (Kd) (protein: Hepatocyte growth factor HGF-Beta V495, PDB entry 4o3t) was 43 µM (active).
`CC(C)C[C@H](NC(=O)[C@H](Cc1ccc(O)cc1)NC(=O)[C@H](CO)NC(=O)CNC(=O)[C@H](Cc1ccc(O)cc1)NC(=O)[C@@H]1CCCN1C(=O)[C@H](Cc1ccc(O)cc1)NC(=O)[C@H](Cc1c[nH]c2ccccc12)NC(=O)[C@@H](NC(=O)[C@@H](N)CCCNC(N)N)C(C)C)C(=O)N[C@H](C(=O)N[C@@H](C)C(=O)N[C@@H](CO)C(=O)NCC(=O)N[C@@H](CO)C(=O)O)[C@@H](C)O` (H-[Orn(CH(NH2)2)]VWYPYGSYLTASGS-OH): where the note is “protein: Concanavalin A(ConA), PDB entry 1jyc”, the Kd is 46 µM (active).
In the case of `CC[C@H](C)[C@H](NC(=O)[C@@H]1CCCN1C(=O)CNC(=O)[C@H](CC(N)=O)NC(=O)[C@@H]1CCCN1C(=O)[C@H](CO)NC(=O)[C@H](Cc1ccccc1)NC(=O)[C@H](CC(C)C)NC(=O)[C@H](Cc1ccc(O)cc1)NC(=O)[C@@H](N)CC(N)=O)C(=O)N[C@@H](C)C(=O)N[C@@H](CCCNC(N)N)C(=O)N[C@@H](C)C(=O)N[C@@H](Cc1c[nH]c2ccccc12)C(=O)O` (H-NYLFSPNGPIA[Orn(CH(NH2)2)]AW-OH), under “protein: Ephrin type-B receptor 4, PDB entry 2bba”, the equilibrium dissociation constant (Kd) is 0.07 µM (active).
Consider `CC(C)C[C@H](NC(=O)[C@@H]1CCCN1C(=O)[C@H](CO)NC(=O)[C@H](Cc1ccc(O)cc1)NC(=O)[C@@H](NC(=O)[C@H](Cc1c[nH]c2ccccc12)NC(=O)[C@H](CO)NC(=O)[C@H](CCCNC(N)N)NC(=O)[C@H](CCC(=O)O)NC(=O)[C@H](CC(=O)O)NC(=O)[C@@H](NC(=O)[C@@H]1C=CCN1C(=O)[C@H](Cc1ccccc1)NC(=O)[C@@H](N)Cc1ccc(O)cc1)[C@@H](C)O)C(C)C)C(=O)N[C@@H](Cc1c[nH]cn1)C(=O)O` (H-YF[ΔPro]TDE[Orn(CH(NH2)2)]SWVYSPLH-OH), for which, where the note is “protein: clathrin adaptor AP-2 complex subunit beta-1, PDB entry 3h1z”, the dissociation constant Kd is 22 µM (active).
